Measurements published in paper PMC4081100, “A DNA-binding-site landscape and regulatory network analysis for NAC transcription factors in Arabidopsis thaliana”.

How the values were obtained:
Assay in all cases: universal protein binding microarray (PBM); transcription factors of Arabidopsis thaliana; high values mean tight binding
[1] = biological target: T1, GST-ANAC092(1-176) (Arabidopsis thaliana, UniProt Q9FKA0 1-176); conditions: protein: recombinant; tags: GST; chain copies: 2; dsDNA, one strand shown
T1 sequence: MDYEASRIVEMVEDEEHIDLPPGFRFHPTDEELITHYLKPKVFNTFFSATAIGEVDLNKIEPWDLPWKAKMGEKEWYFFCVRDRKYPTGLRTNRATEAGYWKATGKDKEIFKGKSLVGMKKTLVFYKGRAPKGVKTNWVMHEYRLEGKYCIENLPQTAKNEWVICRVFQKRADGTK
In short: (§1)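 For zinc-finger proteins, zinc acetate was added while GST-tagged NAC-domain, full-length or DNA-binding-domain proteins were induced in cells. Purification used glutathione–Sepharose 4B, and quantification used A280 or anti-GST western blot. Custom all-10-mer Agilent 4 × 180K arrays, made double-stranded by primer extension, each received a protein at 200 to 500 nM final in duplicate. Scoring covered gapped and ungapped 8-mers, with binding given as the normalised enrichment score (E-score).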

[2] = biological target: T2, GST-ANAC055(1-171) (Arabidopsis thaliana, UniProt Q9LDY8 1-171); conditions: protein: recombinant; tags: GST; chain copies: 2; dsDNA, one strand shown
T2 sequence: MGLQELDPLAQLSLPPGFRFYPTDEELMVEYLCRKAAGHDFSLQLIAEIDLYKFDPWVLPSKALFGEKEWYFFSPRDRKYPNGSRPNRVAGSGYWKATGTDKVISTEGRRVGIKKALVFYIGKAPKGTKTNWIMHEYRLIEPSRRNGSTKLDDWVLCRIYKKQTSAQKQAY
In short: as §1

[3] = biological target: T3, GST-ATAF1 NAC domain (Arabidopsis thaliana, UniProt Q39013 7-158); conditions: protein: recombinant; tags: GST; chain copies: 2; dsDNA, one strand shown
T3 sequence: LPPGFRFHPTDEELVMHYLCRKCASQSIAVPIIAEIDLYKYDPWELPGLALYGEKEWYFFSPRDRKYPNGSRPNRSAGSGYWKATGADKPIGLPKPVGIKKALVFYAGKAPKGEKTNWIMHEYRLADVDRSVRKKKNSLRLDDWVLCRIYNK
In short: as §1

[4] = biological target: T4, GST-ANAC092(1-285) full length (Arabidopsis thaliana, UniProt Q9FKA0 1-285); conditions: protein: recombinant; tags: GST; chain copies: 2; dsDNA, one strand shown
T4 sequence: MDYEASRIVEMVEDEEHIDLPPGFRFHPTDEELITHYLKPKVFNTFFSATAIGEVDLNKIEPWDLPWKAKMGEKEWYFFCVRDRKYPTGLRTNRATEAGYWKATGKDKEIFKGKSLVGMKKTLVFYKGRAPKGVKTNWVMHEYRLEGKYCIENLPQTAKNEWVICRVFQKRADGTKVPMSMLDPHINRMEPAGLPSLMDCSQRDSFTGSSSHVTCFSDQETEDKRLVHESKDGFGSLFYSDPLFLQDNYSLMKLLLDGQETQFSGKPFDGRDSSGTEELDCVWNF
In short: as §1

[5] = biological target: T5, GST-NST2(1-184) (Arabidopsis thaliana, UniProt Q9M274 1-184); conditions: protein: recombinant; tags: GST; chain copies: 2; dsDNA, one strand shown
T5 sequence: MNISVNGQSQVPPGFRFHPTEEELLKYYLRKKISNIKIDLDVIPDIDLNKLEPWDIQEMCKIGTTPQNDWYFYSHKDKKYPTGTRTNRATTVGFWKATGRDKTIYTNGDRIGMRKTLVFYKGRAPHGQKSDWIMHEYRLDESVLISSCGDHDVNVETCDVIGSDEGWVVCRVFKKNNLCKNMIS
In short: as §1

[6] = biological target: T6, GST-NTL8 NAC domain (Arabidopsis thaliana, UniProt Q9XIN7 14-156); conditions: protein: recombinant; tags: GST; chain copies: 2; dsDNA, one strand shown
T6 sequence: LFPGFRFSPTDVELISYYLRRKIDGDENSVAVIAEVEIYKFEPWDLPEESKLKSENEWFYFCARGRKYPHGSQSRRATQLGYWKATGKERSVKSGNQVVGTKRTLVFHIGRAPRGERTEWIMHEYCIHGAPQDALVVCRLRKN
In short: as §1

[7] = biological target: T7, GST-SND1(1-203) (Arabidopsis thaliana, UniProt Q9LPI7 1-203); conditions: protein: recombinant; tags: GST; chain copies: 2; dsDNA, one strand shown
T7 sequence: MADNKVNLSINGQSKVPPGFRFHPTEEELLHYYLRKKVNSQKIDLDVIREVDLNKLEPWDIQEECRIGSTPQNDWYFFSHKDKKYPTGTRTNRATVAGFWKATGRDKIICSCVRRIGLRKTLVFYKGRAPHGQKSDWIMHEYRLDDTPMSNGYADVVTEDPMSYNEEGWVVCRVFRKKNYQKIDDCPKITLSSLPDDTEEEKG
In short: as §1

[8] = biological target: T8, GST-VND3 NAC domain (Arabidopsis thaliana, UniProt Q9FH59 12-162); conditions: protein: recombinant; tags: GST; chain copies: 2; dsDNA, one strand shown
T8 sequence: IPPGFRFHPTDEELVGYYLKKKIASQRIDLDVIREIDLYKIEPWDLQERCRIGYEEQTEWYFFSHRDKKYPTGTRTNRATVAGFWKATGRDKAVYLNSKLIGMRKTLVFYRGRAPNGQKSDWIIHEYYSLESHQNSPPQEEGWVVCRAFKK
In short: as §1

[9] = biological target: T9, GST-VND7 NAC domain (Arabidopsis thaliana, UniProt Q9C8W9 9-158); conditions: protein: recombinant; tags: GST; chain copies: 2; dsDNA, one strand shown
T9 sequence: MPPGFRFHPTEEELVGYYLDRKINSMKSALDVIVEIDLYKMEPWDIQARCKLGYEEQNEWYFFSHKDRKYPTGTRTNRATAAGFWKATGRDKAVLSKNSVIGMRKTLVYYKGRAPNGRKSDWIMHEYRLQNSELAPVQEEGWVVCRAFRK
In short: as §1

[10] = biological target: GST-WRKY1(266-371) (Arabidopsis thaliana, UniProt Q9SI37 266-371); conditions: protein: recombinant; tags: GST; dsDNA, one strand shown
Sequence of GST-WRKY1(266-371) (Q9SI37 266-371): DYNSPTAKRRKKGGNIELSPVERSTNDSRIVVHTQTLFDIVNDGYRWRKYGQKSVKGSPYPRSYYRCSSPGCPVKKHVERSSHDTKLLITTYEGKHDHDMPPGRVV
In short: as §1

[11] = biological target: GST-NTL6(1-168) (Arabidopsis thaliana, UniProt Q9SCK6 1-168); conditions: protein: recombinant; tags: GST; chain copies: 2; dsDNA, one strand shown
Sequence of GST-NTL6(1-168) (Q9SCK6 1-168): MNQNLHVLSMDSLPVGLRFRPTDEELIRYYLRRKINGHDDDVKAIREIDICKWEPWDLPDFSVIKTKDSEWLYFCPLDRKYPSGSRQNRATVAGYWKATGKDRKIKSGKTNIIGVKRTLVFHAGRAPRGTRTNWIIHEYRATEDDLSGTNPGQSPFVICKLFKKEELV
In short: as §1

[12] = biological target: T10, GST-ANAC019 NAC domain (Arabidopsis thaliana, UniProt Q9C932 14-162); conditions: protein: recombinant; tags: GST; chain copies: 2; dsDNA, one strand shown
T10 sequence: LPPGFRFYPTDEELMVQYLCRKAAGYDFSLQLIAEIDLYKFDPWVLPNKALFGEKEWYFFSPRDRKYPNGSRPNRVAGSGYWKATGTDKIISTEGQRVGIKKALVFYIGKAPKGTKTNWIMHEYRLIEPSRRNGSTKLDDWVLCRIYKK
In short: as §1

[13] = biological target: T11, GST-NAP(1-166) (Arabidopsis thaliana, UniProt O49255 1-166); conditions: protein: recombinant; tags: GST; chain copies: 2; dsDNA, one strand shown
T11 sequence: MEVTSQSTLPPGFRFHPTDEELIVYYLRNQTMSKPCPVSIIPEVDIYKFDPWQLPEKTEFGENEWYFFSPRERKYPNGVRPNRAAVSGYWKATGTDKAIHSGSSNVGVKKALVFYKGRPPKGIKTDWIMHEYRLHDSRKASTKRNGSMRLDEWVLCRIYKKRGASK
In short: as §1

| Sequence | binding signal [1] [E-score] | binding signal [2] [E-score] | binding signal [3] [E-score] | binding signal [4] [E-score] | binding signal [5] [E-score] | binding signal [6] [E-score] | binding signal [7] [E-score] | binding signal [8] [E-score] | binding signal [9] [E-score] | binding signal [10] [E-score] | binding signal [11] [E-score] | binding signal [12] [E-score] | binding signal [13] [E-score] |
| --- | --- | --- | --- | --- | --- | --- | --- | --- | --- | --- | --- | --- | --- |
| TAGAGTAA | 0.177 | 0.0921 | 0.0567 | 0.263 | 0.216 | 0.065 | 0.401 | 0.117 | 0.128 | 0.0876 |  |  |  |
| CAAAGTCA |  | 0.0622 |  | 0.0505 |  |  | 0.0515 | 0.0817 | 0.0536 | 0.454 |  |  |  |
| AACGTGTA | 0.403 | 0.2 | 0.266 | 0.432 | 0.265 |  | 0.295 | 0.275 | 0.0615 |  | 0.0638 | 0.165 | 0.125 |
| TGACGTAA | 0.449 | 0.364 | 0.407 | 0.441 | 0.385 | 0.0784 | 0.482 | 0.406 | 0.392 | 0.178 |  | 0.368 | 0.389 |
| GACGCAAA | 0.382 |  | 0.0741 | 0.411 | 0.123 |  | 0.289 | 0.135 | 0.099 | 0.117 |  | 0.0555 | 0.233 |
| ACGCAATA | 0.444 | 0.212 | 0.166 | 0.447 | 0.288 | 0.0551 | 0.419 | 0.312 | 0.288 | 0.0639 |  | 0.233 | 0.301 |
| CTACGTCA | 0.0986 | 0.129 | 0.166 | 0.318 | 0.31 |  | 0.452 | 0.144 | 0.176 | 0.137 |  | 0.133 | 0.148 |
| TAAGTCAA |  | 0.121 | 0.208 | 0.158 | 0.172 |  | 0.175 | 0.0988 | 0.145 | 0.483 | 0.268 |  |  |
| AAACGTGT | 0.424 | 0.33 | 0.339 | 0.435 | 0.275 |  | 0.214 | 0.328 | 0.306 |  | 0.0946 | 0.269 | 0.249 |
| GATTGACC | 0.141 | 0.0576 |  | 0.14 |  |  | 0.0705 | 0.138 | 0.059 | 0.479 |  |  |  |
| GTTGACTA |  | 0.0652 | 0.103 | 0.133 |  |  | 0.062 | 0.158 | 0.0849 | 0.49 | 0.072 | 0.079 |  |
| TAAGGTCA |  |  | 0.094 |  |  | 0.0905 | 0.132 | 0.223 | 0.143 | 0.441 | 0.242 |  | 0.14 |
| GACTTTTA |  | 0.051 | 0.17 | 0.141 |  |  | 0.0841 | 0.0985 | 0.149 | 0.414 |  | 0.0971 |  |
| AGTTTGAC |  | 0.118 | 0.122 |  |  |  | 0.069 | 0.0521 | 0.095 | 0.48 | 0.0778 | 0.068 |  |
| TACGTTAA | 0.43 | 0.154 | 0.243 | 0.432 | 0.321 |  | 0.462 | 0.249 | 0.173 |  | 0.14 | 0.0653 | 0.12 |
| ACGCAACT | 0.472 | 0.433 | 0.416 | 0.472 | 0.39 | 0.0824 | 0.422 | 0.462 | 0.462 |  | 0.105 | 0.477 | 0.478 |
| AACACGCT | 0.416 | 0.236 | 0.174 | 0.431 | 0.3 |  | 0.227 | 0.0943 | 0.142 |  | 0.134 | 0.185 | 0.2 |
| ATACGTAT | 0.156 | 0.379 | 0.231 | 0.37 | 0.186 |  | 0.211 | 0.347 | 0.293 |  | 0.12 | 0.281 | 0.445 |
| AAGTTACC | 0.365 | 0.0803 | 0.142 | 0.417 | 0.288 | 0.376 | 0.37 | 0.146 | 0.0773 |  | 0.308 | 0.155 | 0.114 |
| ACACGGAA | 0.464 | 0.481 | 0.376 | 0.458 | 0.328 |  | 0.057 | 0.467 | 0.479 |  | 0.0747 | 0.486 | 0.45 |
